Source: PubChem BioAssay
HCV inhibitor: inhibitors of hepatitis C virus infection. Huh7.5.1 HCVcc-Cre infection, luciferase reporter, 44 h. Potency, µM (highest dose often 41.8 µM), for the others: at the highest dose activity change, negative = inhibition, actives largely listed as inhibitors. 340,000 compounds, 3.4% hits
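Infectious HCVcc-Cre (~0.5 moi) was added to cells just after compound, with cells seeded 4 h earlier at 1,000 per well. Luciferase activity after 44 h culture reported infection; substrate was incubated 15 min at room temperature before reading.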
Pf growth 48h: P. falciparum growth inhibition at 48 hours (one generation); P. falciparum luciferase growth in erythrocytes, 48 h; Potency, µM (top dose mostly 28.7 µM), inactives show at the highest dose activity change, negative = inhibition, usual class: inhibitors; 310,000 compounds, 5.9% hits; AID 504832
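Erythrocytes infected with P. falciparum carrying an integrated firefly luciferase reporter (2% hematocrit, 0.1% parasitemia final) were exposed to compounds in RPMI 1640 with 0.5% Albumax at 37 C, 5% CO2. Growth inhibition was scored as reduced luminescence.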
Pf growth 96h: inhibits malaria parasite growth, 96 h | P. falciparum luciferase reporter growth, 96 h | Potency, µM (top dose mostly 28.7 µM), inactives show top-dose activity change, negative = inhibition, usual class: inhibitors | 320,000 compounds, 6.9% hits | AID 504834
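Plates of compound plus infected erythrocytes (2% hematocrit, 0.05% parasitemia final) incubate 96 hours, 37 C, 5% CO2. Detection reagent added; reduced luminescence from the parasites' luciferase reporter flags inhibition.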
AMA1-RON2 inh: inhibitors of Plasmodium falciparum AMA1-RON2 interaction. 360,000 compounds, 0.2% hits. AID 720542. Potency, µM (top dose mostly 58.2 µM), without a hit: at the top dose activity change, negative = inhibition, hits mostly inhibitors. AlphaScreen AMA1-biotinylated RON2 peptide binding;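 also: 0% = vehicle wells and -100% = peptide control; nearly all actives have a fitted effect of over 45% in size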
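AMA1 (3D7) with his tag at 25 nM final met compounds first, then biotinylated RON2 peptide at 25 nM; detection used donor plus acceptor beads, 10 µg/mL apiece, read by AlphaScreen after 30 min at room temperature.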
An asterisk follows results filed as active; ? = inconclusive; nt = not tested or not shown; ! = not active in a repeat. Most compounds without a hit are left out; they make up all but 11% or so of the library. Calls follow the shape of the dose curve; as a rule, active = well fitted curve in the direction sought with a large enough effect; inconclusive = small, poorly fitted or top-dose-only effect, or another doubt; inactive = no such curve, though single readings can be large; an effect the other way counts as inactive or inconclusive. Unless noted, % is scaled to controls: 0 for no effect and ±100 for the full control effect; potency is read from the fitted curve at half-maximal effect.

SMILES	HCV inhibitor	Pf growth 48h	Pf growth 96h	AMA1-RON2 inh
Cc1ccc(C(=O)N2CCN(c3ccc(NC(=O)c4cccs4)cc3)CC2)cc1	?	10.4µM*	?	-9.4%
CCOc1ccc(C2CC(c3c(O)n(C)c(=O)n(C)c3=O)=NN2)cc1 (stereo unspecified)	-13.1%	?	14.7µM*	60.6%
CC12C(=O)N(c3nccs3)C(=O)C1C1C=CC2C1 (stereo unspecified)	21.6%	1.9%	73.0%	-13.8%
Cc1c2c(n3c(nc4ccccc43)c1C#N)N(CCCN(C)C)CC2	?	-16.3%	0.8%	1.9%
COc1cccc(NC(=O)Cn2c3ccc(F)cc3c3nc4n(c(=O)c32)CCCS4)c1	5.0%	?	?	-2.2%
Cc1ccc(NC(=O)Nc2cccc(F)c2)nc1	-10.3%	139.8%	?	3.6%
COc1ccccc1C(=O)Nc1c(C(=O)N(CCN(C)C)Cc2ccco2)oc2ccccc12	?	?	10.4µM*	-20.8%
COCCCNc1ncnc2c1sc1nc(-c3ccco3)c3c(c12)CC(C)(C)OC3	?	?	?	-2.8%
CCn1cc(Br)c(C(=O)NC(=S)Nc2ccc(C(=O)OC)cc2)n1	20.5%	3.7%	10.2%	-2.3%
c1ccc(-c2nc(NC3CC3)nc(-n3ccnc3)n2)cc1	2.51µM*	13.1µM*	-2.5%	3.3%
O=C(Nc1ccccc1)ON=C1CCCC1	12.1%	8.28µM*	?	14.9%
CCCCNC(=O)CC1N=C2c3ccccc3N=C(SCC(=O)Nc3cccc(C)c3)N2C1=O (stereo unspecified)	-6.3%	1.85µM*	2.62µM*	-11.0%
CCCc1cc(-n2ccnc2)n2c(nc3ccccc32)c1C#N	1.9%	?	?	0.1%
COc1ccc(-c2cc3c(=O)n(CC(=O)Nc4ccc(Cl)cc4)ncn3n2)cc1	12.9%	14.9%	12.8%	-10.6%
Cc1ccn2cc(CNS(=O)(=O)c3ccc4ccccc4c3)nc2c1	4.4%	2.5%	?	-5.1%
COc1ccc(S(=O)(=O)N2CCC(C(=O)NN3CCCCC3)CC2)cc1OC	-6.5%	?	26.3%	2.6%
O=C(C[n+]1cc(Br)cc(Br)c1)c1ccc(Cl)cc1	31.6µM*	-13.2%	?	-4.4%
CC(=O)N1CCN(Cc2nc3cc(NC(=O)c4cccc(Br)c4)ccc3n2C)CC1	17.8µM*	24.4%	6.0%	-7.6%
COC(=O)c1ccc(Cn2cnc3ccccc3c2=O)cc1	1.9%	3.9%	?	-11.4%
COc1ccccc1NC(=S)N1CCC(C(=O)c2ccc(F)cc2)CC1	-14.1%	-19.3%	?	-4.1%
COc1ccc(NCC(=O)N/N=C/C=C\c2ccccc2)cc1	0.2%	15.8%	2.62µM*	34.0%
Cc1ccc(-c2cc(=O)c3cc(Cl)ccc3[nH]2)cc1	nt	121.7%	19.3%	nt
Oc1ccc(CNc2ccccc2F)c2cccnc12	11.2µM*	1.47µM*	4.15µM*!	-80.8%
COc1cccc(/C=N/NC(=S)NC2CC3CCC2C3)c1OC (stereo unspecified)	-19.9%	6.57µM*	4.65µM*	100.9%
COc1ccc(C(=O)Oc2c(CN3CCOCC3)cc(Cl)c3cccnc23)cc1	12.6µM*	14.7µM*	nt	-18.0%
SMILES	HCV inhibitor	Pf growth 48h	Pf growth 96h	AMA1-RON2 inh
COc1ccc(CC(=O)Nc2ccccc2C(=O)N2CCOCC2)cc1	26.1%	13.0%	44.3%	0.8%
O=S(=O)(/C=C/c1ccccc1)Oc1ccccc1	?	nt	3.29µM*	31.9%
CC1=C(C(=O)N(C)C)CC(CC(=O)NCc2cccc3ccccc23)C(=O)N1Cc1ccccc1 (stereo unspecified)	nt	nt	nt	-7.6%
COC(=O)C1=CN(c2cc(C)cc(C)c2)C=C(C(=O)OC)C1c1ccc(OC)c(O)c1	?	0.0%	?	14.8%
Cc1ccc([C@@H]2C[C@H]3[C@@H](CN2S(=O)(=O)c2ccc(C)cc2)C(=O)C[C@@H](c2ccc(C)cc2)N3S(=O)(=O)c2ccc(Cl)cc2)cc1	nt	nt	nt	-4.9%
COc1ccc2nc(SC(C)C(=O)NC3CCCCC3)[nH]c2c1 (stereo unspecified)	-19.8%	-14.1%	?	-6.5%
Cc1cccc(-n2c(C)nc3ccccc3c2=O)n1	4.2%	64.9%	5.22µM*	-3.4%
